Results published in PubChem BioAssay (NCI).
This is part of a sample that, as a whole, favours compounds with a hit. Of some 83,000 tested, about 20% had one in any assay.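 Method: cells in 96-well plates; compound added at one concentration; 48 h incubation; percent growth measured; values under 10 scored active.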 Unmarked numbers belong to inactive results. The source made the active and inactive calls.

Assays:
Assay in all cases: NCI-60 one-dose screen, 48 h (100 = growth as untreated, 0 = no growth, -100 = all killed)
Conditions in all cases: 10 µM unless noted
[1] = tested on: NCI-H23 lung
[2] = tested on: NCI-H322M lung
[3] = tested on: HOP-62 NSCLC
[4] = tested on: NCI-H460 lung
[5] = tested on: HOP-92 NSCLC
[6] = tested on: NCI-H522 lung
[7] = tested on: A549/ATCC NSCLC
[8] = tested on: 786-0 renal
[9] = tested on: COLO 205 colon
[10] = tested on: DU-145 prostate

Compound | growth [1] | growth [2] | growth [3] | growth [4] | growth [5] | growth [6] | growth [7] | growth [8] | growth [9] | growth [10]
CCn1c(Cc2ccccc2Nc2c(Cl)cccc2Cl)nnc1SCC(=O)NN1C(=O)/C(=C/c2cccc(OC)c2OC)SC1=S | 98.4% | 99% | 98.6% | 103% | 96.9% | 86.8% | 96.3% | 104% | 112% | 105%
O=C1c2cc(Cl)ccc2Oc2cc([N+](=O)[O-])ccc2N1c1ccc(F)cc1F | 94.1% | 92.5% | 87.8% | 93.2% | 98.9% | 49.9% | 66.7% | 93.6% | 96.5% | 89.8%
CC(=O)Nc1nc2c(s1)CCc1c-2cn(S(=O)(=O)c2ccccc2)c1-c1ccccc1 | 82.1% | 79.4% | 101% | 75.3% | 87.4% | 54.5% | 53.4% | 88.3% | 75.3% | 78.4%
Cc1c(-c2noc(-c3ccc([N+](=O)[O-])cc3)n2)no[n+]1[O-] | 86% | 88.4% | 86.1% | 103% | 85.2% | 102% | 111% | 99.5% | 113% | 99.9%
CC(C)CCNCC(O)Cn1c2ccccc2c2ccccc21 (stereo not given) | 25.4% | 30.7% | 18.1% | 1.52% (active) | -13.7% (active) | 20.3% | 11.9% | 25.2% | 2.79% (active) | 9.71% (active)
O=c1oc2ccc(F)cc2c(=O)n1-c1ccc(Br)cc1F | 1.49% (active) | 6.65% (active) | -0.164% (active) | 4.13% (active) | -15.2% (active) | -17.9% (active) | 4.2% (active) | 2.85% (active) | 27.7% | 14.5%
COc1ccc(/C=C2\N=C(c3ccccc3)N(c3ccc(-c4nc5ccc(C)cc5s4)cc3)C2=O)cc1 | 87.1% | 60.3% | 99.2% | 89.6% | 82.4% | 67.1% | 70% | 91% | 97.1% | 77.9%
Cc1ccc(F)cc1NC(=O)c1cc(Cl)ccc1Nc1ccccc1 | 60.1% | 62.4% | 83.9% | 40.2% | 75.9% | 47.7% | 42.3% | 68.1% | 16% | 69.6%
COc1cc(/C=C2\CCC/C(=C\c3cc(CN4CCOCC4)c(O)c(OC)c3)C2=O)cc(CN2CCOCC2)c1O | 21.4% | 46.4% | 46.6% | 11.6% | 36.8% | 34.4% | 35.8% | 57.8% | 45.2% | 14.9%
COC(=O)/C(=C\c1c(C)[nH]c2ccccc12)S(=O)(=O)c1ccccc1 | 18.6% | 47.5% | 29.8% | -7.04% (active) | 21.5% | 31.9% | 23.7% | 48% | 31.8% | -53.4% (active)
CN(CCc1ccccc1)C(=S)N(C(=O)c1ccc([N+](=O)[O-])cc1)c1ccc(Cl)cc1 | 97.5% | 102% | 102% | 102% | 67% | 100% | 98.2% | 88% | 109% | 73.1%
O=c1oc2ccc(Cl)cc2c(=O)n1-c1ccc(I)cc1F | 2.29% (active) | 6.37% (active) | 0.787% (active) | 2.33% (active) | -16.5% (active) | -15.5% (active) | 7.89% (active) | 2.82% (active) | 53% | 15.6%
COC(=O)/C(CCC=C(C)C)=C1\[C@@H](OC(C)=O)C[C@@]2(C)[C@H]1C[C@@H](O)[C@H]1[C@@]3(C)CC[C@H](NC(=O)c4cnccn4)[C@@H](C)[C@@H]3CC[C@@]12C | 103% | 108% | 102% | 109% | 100% | 89.6% | 97.9% | 92.2% | 110% | 93.7%
COc1cc(C(C)n2cc(-c3ccccc3)nn2)ccc1OC1CCCC1 (stereo not given) | 45.4% | 78% | 52.7% | 74.1% | 54.7% | 51.2% | 61.3% | 72.7% | 91.8% | 85.6%
COc1cc(/C=C2\CCC/C(=C\c3cc(CN4CCCCC4)c(O)c(OC)c3)C2=O)cc(CN2CCCCC2)c1O | 74.6% | 85.9% | 88.1% | 72.7% | 47% | 87% | 89.7% | 72.4% | 88.4% | 83.1%
CC(=O)n1cc(-c2c[nH]c3ccccc23)c(-c2ccc(Cl)cc2)n1 | 76.2% | 83.6% | 66.3% | 82.3% | 79.7% | 74.8% | 93.7% | 78.9% | 92.4% | 96.3%
Cn1c(=O)n(C)c2cc(CNCCNc3ccnc4cc(Cl)ccc34)ccc21 | 95.3% | 95.4% | 78.1% | 2.02% (active) | 55.9% | 94.9% | 70.3% | 1.49% (active) | 55.1% | 74.8%
COc1ccccc1N1CCN(C(CNS(=O)(=O)c2ccc(Cl)cc2)c2cccnc2)CC1 (stereo not given) | 96.6% | 128% | 94% | 77.1% | 79.5% | 110% | 90.8% | 42.4% | 108% | 85.1%
O=C1Nc2ccccc2/C1=C/c1ccc[nH]1 | 84.9% | 88% | 78.8% | 85.9% | 104% | 90.9% | 92.9% | 96.3% | 106% | 101%
COc1cc(/C=C/C(=O)c2c(C)nc3ccccc3c2/C=C/c2ccccc2)cc(OC)c1OC | 10.9% | 21% | 22.2% | -33.3% (active) | 14.6% | -21% (active) | 8.71% (active) | 18.2% | 4.78% (active) | -0.597% (active)
Clc1ncccc1Nc1ccc2nnc(-c3ccncc3)n2n1 | 93.2% | 106% | 102% | 103% | 110% | -58.6% (active) | 102% | 101% | 109% | 107%
NCCNc1nc2ccc(F)cc2c2c(=O)c3cc(F)ccc3sc12 | 70.9% | 60.6% | 56.5% | -54.7% (active) | 17.4% | 30.9% | 43.7% | 58.6% | -52.2% (active) | 7.23% (active)
CC(C)[C@H](NC(=O)Cn1cc(C(=O)O)nn1)C(=O)O | 97.3% | 99.9% | 108% | 106% | 99.2% | 104% | 97% | 104% | 119% | 114%
CCOC(=O)C1(C(=O)OCC)N=C(c2ccccc2)C=C1c1ccccc1 | 86.4% | 103% | 105% | 104% | 66.5% | 64.4% | 86.7% | 96% | 99.9% | 106%
O=C(Nc1ccc(Br)cc1F)c1cc(I)ccc1O | 4.95% (active) | 2.64% (active) | 0.452% (active) | 6.01% (active) | -27.7% (active) | -30% (active) | 4.34% (active) | 2.92% (active) | 104% | 17.2%
COc1ccc(Cn2c(Br)c3c(c2-c2cc(OC)c(OC)c(OC)c2)CCc2sc(NC(C)=O)nc2-3)cc1 | 66.1% | 63% | 60.3% | 31.2% | 65.5% | 13.4% | 52.8% | 54.1% | 20.8% | 66.7%
COc1ccc(CN2CCCC(C(=O)c3ccc(C(F)(F)F)cc3)C2)c(O)c1 (stereo not given) | 37.3% | 80.6% | 37.5% | 7.11% (active) | 36.5% | -36.6% (active) | 32.3% | 41.5% | -23.1% (active) | 50.6%
